PubChem BioAssay (NCI)
Values joined by “and” are separate entries in the source; they are usually repeats but may differ in a detail not shown here. Equal values may be shown once. Compounds without any hit were thinned out: in the full panel of roughly 83,000, 20% have a hit.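 Growth was measured after 48 h exposure to one concentration of compound in 96-well plates. Values under 10 count as active.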 Active and inactive are the calls of the source.

How the values were obtained:
Experiment in all cases: NCI-60 one-dose screen, 48 h (100 = growth as untreated, 0 = no growth, -100 = all killed)
Conditions in all cases: 10 µM unless noted
[1] = tested on: SK-MEL-2 melanoma
[2] = tested on: EKVX NSCLC
[3] = tested on: SN12C renal
[4] = tested on: UO-31 renal
[5] = tested on: TK-10 renal
[6] = tested on: CAKI-1 renal
[7] = tested on: A498 renal
[8] = tested on: CCRF-CEM leukemia
[9] = tested on: MOLT-4 leukemia
[10] = tested on: SR leukemia
[11] = tested on: RPMI-8226 leukemia
[12] = tested on: OVCAR-8 ovarian
[13] = tested on: OVCAR-5 ovarian
[14] = tested on: OVCAR-4 ovarian
[15] = tested on: SK-OV-3 ovarian
[16] = tested on: IGROV1 ovarian
[17] = tested on: OVCAR-3 ovarian
[18] = tested on: HS 578T breast
[19] = tested on: NCI/ADR-RES ovarian
[20] = tested on: ACHN renal

With C/C(=C\c1ccccc1)C(O)C(=O)c1nc2ccc([N+](=O)[O-])cc2[nH]c1=O (stereo not given) the growth [1] was 93.6% (inactive), the growth [2] was 92.6% (inactive) and the growth [3] was 90% (inactive). For the same compound, the growth [4] was 74.4% (inactive), the growth [5] was 109% (inactive) and the growth [6] was 96% (inactive). For the same compound, the growth [7] was 110% (inactive), the growth [8] was 74.8% (inactive) and the growth [9] was 91% (inactive). For the same compound, the growth [10] was 102% (inactive), the growth [11] was 90.2% (inactive) and the growth [12] was 96.6% (inactive). The growth [13] was 96% (inactive), the growth [14] was 114% (inactive) and the growth [15] was 105% (inactive). For the same compound, the growth [16] was 102% (inactive), the growth [17] was 113% (inactive) and the growth [18] was 94.7% (inactive). For the same compound, the growth [19] was 87.7% (inactive).
c1ccc2c[n+](Cc3ccc4ccccc4n3)ccc2c1 was tested, and the growth [1] was 102% (inactive), the growth [2] was 82.5% (inactive) and the growth [3] was 80% (inactive). The growth [4] was 82.4% (inactive), the growth [20] was 99.8% (inactive) and the growth [6] was 102% (inactive). The growth [7] was 79.4% (inactive), the growth [8] was 76.8% (inactive) and the growth [9] was 92.4% (inactive). The growth [10] was 98.1% (inactive), the growth [11] was 57.2% (inactive) and the growth [12] was 69% (inactive). For the same compound, the growth [13] was 105% (inactive), the growth [14] was 67.1% (inactive) and the growth [15] was 88.5% (inactive). For the same compound, the growth [16] was 80.5% (inactive), the growth [17] was 62.1% (inactive) and the growth [18] was 86.2% (inactive). For the same compound, the growth [19] was 102% (inactive).
With CC1(CO)CCCC1NCCNC1CCCC1(C)CO (stereo not given) the growth [1] was 89.9% (inactive) and 110% (inactive), the growth [2] was 101% (inactive) and the growth [3] was 98% (inactive) and 103% (inactive). The growth [4] was 105% (inactive) and 86% (inactive), the growth [5] was 108% (inactive) and the growth [6] was 99.5% (inactive) and 92.3% (inactive). The growth [7] was 102% (inactive) and 111% (inactive), the growth [8] was 99.6% (inactive) and the growth [9] was 115% (inactive) and 104% (inactive). For the same compound, the growth [10] was 95.9% (inactive), the growth [12] was 97.8% (inactive) and 102% (inactive) and the growth [13] was 110% (inactive) and 98.9% (inactive). The growth [14] was 90.4% (inactive) and 101% (inactive), the growth [15] was 111% (inactive) and 101% (inactive) and the growth [16] was 115% (inactive) and 107% (inactive). For the same compound, the growth [17] was 128% (inactive) and 112% (inactive) and the growth [19] was 105% (inactive) and 107% (inactive).
For CC(=O)Oc1ccc(C2(c3ccc(OC(C)=O)cc3)C(=O)Nc3ccccc32)cc1, the growth [1] was 90.4% (inactive) and 80.7% (inactive), the growth [2] was 86% (inactive) and 85.8% (inactive) and the growth [3] was 17.7% (inactive) and 16% (inactive). For the same compound, the growth [4] was 81.9% (inactive) and 85.4% (inactive), the growth [5] was 18.3% (inactive) and 35.6% (inactive) and the growth [6] was 68.2% (inactive) and 77.4% (inactive). The growth [7] was 107% (inactive) and 111% (inactive), the growth [8] was 97.9% (inactive) and 86.7% (inactive) and the growth [9] was 71.4% (inactive) and 97.6% (inactive). For the same compound, the growth [11] was 108% (inactive) and 75.1% (inactive), the growth [12] was 27.1% (inactive) and 25.5% (inactive) and the growth [13] was 103% (inactive) and 89.5% (inactive). The growth [14] was 6.67% (active) and -15.3% (active), the growth [15] was 115% (inactive) and 114% (inactive) and the growth [16] was 65% (inactive) and 46.1% (inactive). For the same compound, the growth [17] was -1.41% (active) and -3.11% (active), the growth [18] was -18.5% (active) and -15.5% (active) and the growth [19] was 16.6% (inactive) and -4.21% (active).
For Cc1cc2ccccc2c2cc3ccccc3cc12, the growth [1] was 92.6% (inactive), the growth [2] was 82.7% (inactive) and the growth [3] was 98.3% (inactive). For the same compound, the growth [4] was 78.8% (inactive), the growth [5] was 98.8% (inactive) and the growth [6] was 88.8% (inactive). The growth [7] was 88.5% (inactive), the growth [8] was 97% (inactive) and the growth [9] was 65.6% (inactive). For the same compound, the growth [10] was 40.8% (inactive), the growth [12] was 98.9% (inactive) and the growth [13] was 86.9% (inactive). For the same compound, the growth [14] was 94.5% (inactive), the growth [15] was 90.6% (inactive) and the growth [16] was 61.8% (inactive). The growth [17] was 100% (inactive).
O=[N+]([O-])c1ccc(NC2CCCCC2)nc1 was tested, and the growth [1] was 104% (inactive) and 107% (inactive), the growth [2] was 101% (inactive) and 106% (inactive) and the growth [3] was 104% (inactive) and 108% (inactive). For the same compound, the growth [4] was 90% (inactive) and 76.3% (inactive), the growth [5] was 103% (inactive) and 101% (inactive) and the growth [6] was 96.7% (inactive) and 95.7% (inactive). For the same compound, the growth [7] was 102% (inactive), the growth [8] was 103% (inactive) and 96.3% (inactive) and the growth [9] was 95.2% (inactive) and 106% (inactive). For the same compound, the growth [10] was 98.1% (inactive), the growth [11] was 111% (inactive) and 101% (inactive) and the growth [12] was 118% (inactive) and 101% (inactive). For the same compound, the growth [13] was 104% (inactive) and 100% (inactive), the growth [14] was 109% (inactive) and the growth [15] was 108% (inactive). The growth [16] was 116% (inactive) and 104% (inactive), the growth [17] was 112% (inactive) and 114% (inactive) and the growth [18] was 100% (inactive) and 101% (inactive). The growth [19] was 105% (inactive) and 103% (inactive).
In the case of CCCCC/C(C)=N\NC(N)=S, the growth [1] was 103% (inactive), the growth [2] was 55.4% (inactive) and the growth [3] was 84.4% (inactive). The growth [4] was 61.8% (inactive), the growth [5] was 100% (inactive) and the growth [6] was 95.2% (inactive). The growth [7] was 84.7% (inactive), the growth [8] was 41.1% (inactive) and the growth [9] was 57.2% (inactive). For the same compound, the growth [10] was 86.9% (inactive), the growth [11] was 70.9% (inactive) and the growth [12] was 65.3% (inactive). For the same compound, the growth [13] was 103% (inactive), the growth [14] was 67.8% (inactive) and the growth [15] was 98.9% (inactive). The growth [16] was 89.7% (inactive), the growth [17] was 43.4% (inactive) and the growth [18] was 87.6% (inactive). The growth [19] was 48.8% (inactive).
CS(=O)(=O)OCC1NC(=O)C(COS(C)(=O)=O)NC1=O (stereo not given) was tested, and the growth [1] was 75.4% (inactive) and 89.1% (inactive), the growth [2] was 98.9% (inactive) and 89.2% (inactive) and the growth [3] was 108% (inactive) and 111% (inactive). For the same compound, the growth [4] was 91.7% (inactive) and 94.1% (inactive), the growth [5] was 130% (inactive) and 138% (inactive) and the growth [6] was 97% (inactive) and 91.3% (inactive). The growth [7] was 104% (inactive) and 154% (inactive), the growth [8] was 82.4% (inactive) and 74.2% (inactive) and the growth [9] was 91.6% (inactive) and 69% (inactive). The growth [10] was 104% (inactive) and 125% (inactive), the growth [11] was 82.7% (inactive) and 90% (inactive) and the growth [12] was 87.5% (inactive) and 107% (inactive). For the same compound, the growth [13] was 106% (inactive) and 124% (inactive), the growth [14] was 79.8% (inactive) and 87% (inactive) and the growth [15] was 107% (inactive) and 120% (inactive). The growth [16] was 63.4% (inactive) and 57.5% (inactive), the growth [17] was 122% (inactive) and 94.8% (inactive) and the growth [18] was 193% (inactive) and 106% (inactive). The growth [19] was 103% (inactive) and 97.8% (inactive).
In the case of C/C=C/C(=O)OCCCCCCCCCCCC, the growth [1] was 94.3% (inactive), the growth [2] was 111% (inactive) and the growth [3] was 81.6% (inactive). For the same compound, the growth [4] was 109% (inactive), the growth [5] was 92.8% (inactive) and the growth [7] was 103% (inactive). For the same compound, the growth [8] was 117% (inactive), the growth [9] was 83.1% (inactive) and the growth [10] was 83.4% (inactive). The growth [11] was 99.9% (inactive), the growth [12] was 90.5% (inactive) and the growth [13] was 99.2% (inactive). For the same compound, the growth [14] was 113% (inactive), the growth [15] was 97.5% (inactive) and the growth [16] was 111% (inactive). For the same compound, the growth [17] was 106% (inactive) and the growth [19] was 106% (inactive).
In the case of COc1ccc2oc3c(ccc[n+]3C)c(=O)c2c1, the growth [1] was 99.6% (inactive), the growth [2] was 93.3% (inactive) and the growth [3] was 110% (inactive). For the same compound, the growth [4] was 91.9% (inactive), the growth [20] was 99.1% (inactive) and the growth [6] was 98.2% (inactive). The growth [7] was 95.7% (inactive), the growth [8] was 110% (inactive) and the growth [9] was 103% (inactive). For the same compound, the growth [10] was 119% (inactive), the growth [11] was 104% (inactive) and the growth [12] was 96.5% (inactive). The growth [13] was 98.9% (inactive), the growth [14] was 108% (inactive) and the growth [15] was 99.7% (inactive). For the same compound, the growth [16] was 108% (inactive), the growth [17] was 109% (inactive) and the growth [18] was 99.8% (inactive). For the same compound, the growth [19] was 108% (inactive).
In the case of CC(=O)Oc1ccc(C(c2ccc(OC(C)=O)cc2)c2ccccn2)cc1, the growth [1] was 107% (inactive) and 94.3% (inactive), the growth [2] was 82.5% (inactive) and 87.8% (inactive) and the growth [3] was 29.3% (inactive) and 30.9% (inactive). For the same compound, the growth [4] was 74.3% (inactive) and 89.2% (inactive), the growth [5] was 77.1% (inactive) and 86.1% (inactive) and the growth [6] was 100% (inactive) and 117% (inactive). For the same compound, the growth [7] was 91.1% (inactive), the growth [8] was 98.8% (inactive) and 90.9% (inactive) and the growth [9] was 93.3% (inactive) and 103% (inactive). The growth [10] was 95.1% (inactive) and 98% (inactive), the growth [11] was 82.9% (inactive) and 104% (inactive) and the growth [12] was 48.7% (inactive). The growth [13] was 109% (inactive) and 27% (inactive), the growth [14] was -9.93% (active) and -15.5% (active) and the growth [15] was 119% (inactive). For the same compound, the growth [16] was 69% (inactive) and 79.3% (inactive), the growth [17] was 61.3% (inactive) and 71% (inactive) and the growth [18] was 31.2% (inactive). The growth [19] was 49.9% (inactive) and 34.3% (inactive).
With CN(C)c1ccc(C(=N)c2ccc(N(C)C)cc2)cc1 the growth [1] was 22.1% (inactive) and 3.75% (active), the growth [2] was 58% (inactive) and 48.4% (inactive) and the growth [3] was 40.8% (inactive) and 42.4% (inactive). For the same compound, the growth [4] was 50.1% (inactive) and 37.5% (inactive), the growth [5] was 37% (inactive) and 67% (inactive) and the growth [6] was 30.8% (inactive) and 19% (inactive). For the same compound, the growth [7] was 15.2% (inactive) and -1.88% (active), the growth [8] was 33.5% (inactive) and the growth [9] was 29.2% (inactive) and 16.8% (inactive). The growth [10] was 19.9% (inactive) and 10.4% (inactive), the growth [11] was 30.6% (inactive) and 25.1% (inactive) and the growth [12] was 31.5% (inactive) and 31.2% (inactive). For the same compound, the growth [13] was 68.1% (inactive) and 65.4% (inactive), the growth [14] was 57.8% (inactive) and 34.9% (inactive) and the growth [15] was 31.1% (inactive) and 31.6% (inactive). For the same compound, the growth [16] was 35.2% (inactive) and 46% (inactive), the growth [17] was -9.34% (active) and 2.49% (active) and the growth [18] was 16% (inactive) and 40.5% (inactive). The growth [19] was 0.0366% (active) and 2.94% (active).
